The record followed here is the supplement of paper PMC9492666.

One assay deals with HCC1937. The assay is described as follows: relative cell viability, compound + RSL3, vs DMSO (fraction of DMSO control); higher = less growth inhibition. As to conditions: 72 h.
In another assay the test system is MDA-MB-231. The assay is described as above. As to conditions: 72 h.

Structures can show the parent of a compound that is named as a salt.
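Note: breast cancer cell viability read out with the CCK-8 kit after co-treatment of each compound with the ferroptosis inducer RSL3.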

Take `CC[C@H]1[C@@H](O)[C@@H]2[C@H](CC[C@]3(C)[C@@H]([C@H](C)CCC(=O)O)CC[C@@H]23)[C@@]2(C)CC[C@@H](O)C[C@@H]12` [Obeticholic Acid] + COC(=O)c1ccc([C@H]2c3[nH]c4ccccc4c3C[C@H](C(=O)OC)N2C(=O)CCl)cc1 [RSL3]: the relative cell viability in the assay on HCC1937 is 0.513; in the assay with MDA-MB-231, 0.543.

Consider `CC1=C(/C=C/C(C)=C/C=C/C(C)=C/C=C/C=C(C)/C=C/C=C(C)/C=C/C2=C(C)C(=O)[C@@H](O)CC2(C)C)C(C)(C)C[C@H](O)C1=O` [Astaxanthin] + COC(=O)c1ccc([C@H]2c3[nH]c4ccccc4c3C[C@H](C(=O)OC)N2C(=O)CCl)cc1 [RSL3], for which the figures for the relative cell viability in the assay with HCC1937 and in the assay on MDA-MB-231 were 0.562 and 0.689, respectively.

Regarding `C=C[C@H]1CN2CC[C@H]1C[C@@H]2[C@@H](O)c1ccnc2ccc(OC)cc12` [Quinidine sulfate] + COC(=O)c1ccc([C@H]2c3[nH]c4ccccc4c3C[C@H](C(=O)OC)N2C(=O)CCl)cc1 [RSL3], the relative cell viability in the assay on HCC1937 was found to be 0.439; with MDA-MB-231 it was 0.673.

On to `CCN(CC)Cc1ccc(C(=O)N(CCc2ccccc2OC)[C@@H]2CCNC2)cc1` + COC(=O)c1ccc([C@H]2c3[nH]c4ccccc4c3C[C@H](C(=O)OC)N2C(=O)CCl)cc1 [RSL3], for which the relative cell viability is 0.666 with HCC1937 and 0.784 with MDA-MB-231.

Turning to `CN(C)C(=N)NC(=N)N` [Metformin hydrochloride] + COC(=O)c1ccc([C@H]2c3[nH]c4ccccc4c3C[C@H](C(=O)OC)N2C(=O)CCl)cc1 [RSL3], the figures for the relative cell viability in the assay on HCC1937 and with MDA-MB-231 were 0.855 and 0.605, respectively.

For the compound `Cc1cc(N2C[C@@H](C)N[C@@H](C)C2)ncc1-c1ccc(-c2nc3c(ccn3C)c(=O)[nH]2)cc1` + COC(=O)c1ccc([C@H]2c3[nH]c4ccccc4c3C[C@H](C(=O)OC)N2C(=O)CCl)cc1 [RSL3], the relative cell viability in the assay on HCC1937 stood at 0.496; in the assay with MDA-MB-231, 0.682.

For `Cc1cc(SCc2sc(-c3ccc(C(F)(F)F)cc3)nc2C)ccc1OCC(=O)O` + COC(=O)c1ccc([C@H]2c3[nH]c4ccccc4c3C[C@H](C(=O)OC)N2C(=O)CCl)cc1 [RSL3], the figures for the relative cell viability with HCC1937 and with MDA-MB-231 were 0.339 and 0.554, respectively.

With `O=C(O)/C=C/c1ccc(O)c(O)c1` [Caffeic Acid] + COC(=O)c1ccc([C@H]2c3[nH]c4ccccc4c3C[C@H](C(=O)OC)N2C(=O)CCl)cc1 [RSL3], the relative cell viability was 0.623 in the assay with HCC1937 and 0.426 in the assay on MDA-MB-231.

Consider `O=C(ON1C(=O)CCC1=O)N1CCN(C(c2ccc(Cl)cc2)c2ccc(Cl)cc2)CC1` [Cravatt Reagent] + COC(=O)c1ccc([C@H]2c3[nH]c4ccccc4c3C[C@H](C(=O)OC)N2C(=O)CCl)cc1 [RSL3], for which the values for the relative cell viability in the assay on HCC1937 and with MDA-MB-231 were 0.55 and 0.716, respectively.

As to `O=C(Nc1ccccc1)c1cc([N+](=O)[O-])ccc1Cl` + COC(=O)c1ccc([C@H]2c3[nH]c4ccccc4c3C[C@H](C(=O)OC)N2C(=O)CCl)cc1 [RSL3], the relative cell viability with HCC1937 was 0.805; with MDA-MB-231, 0.705.

Regarding `CCC1C(O)C2C3CCC(C(C)CCO)C3(C)CCC2C2(C)CCC(O)CC12` (centres undefined) + COC(=O)c1ccc([C@H]2c3[nH]c4ccccc4c3C[C@H](C(=O)OC)N2C(=O)CCl)cc1 [RSL3], the values for the relative cell viability in the assay on HCC1937 and in the assay on MDA-MB-231 were 0.399 and 0.364, respectively.

On to `C=C(C)[C@@H]1CCC2=CC(=O)C[C@@H](C)[C@]2(C)C1` [Nootkatone] + COC(=O)c1ccc([C@H]2c3[nH]c4ccccc4c3C[C@H](C(=O)OC)N2C(=O)CCl)cc1 [RSL3], for which the relative cell viability in the assay with HCC1937 was 0.509; in the assay on MDA-MB-231, 0.613.

In the case of `Cc1cc(C)c(S(=O)(=O)Nc2cccc(C(F)(F)F)c2)c(C)c1` + COC(=O)c1ccc([C@H]2c3[nH]c4ccccc4c3C[C@H](C(=O)OC)N2C(=O)CCl)cc1 [RSL3], the relative cell viability in the assay with HCC1937 was 0.504; in the assay with MDA-MB-231, 0.775.

Consider `Cc1nc(Nc2cnn(C3CCNCC3)c2)nc2c1N(C)C(=O)c1cc3ccccc3cc1N2C` + COC(=O)c1ccc([C@H]2c3[nH]c4ccccc4c3C[C@H](C(=O)OC)N2C(=O)CCl)cc1 [RSL3], for which the relative cell viability in the assay on HCC1937 stood at 0.31; in the assay with MDA-MB-231, 0.287.

Consider `COc1ccc(C2(CNC(=O)c3ccc(NC(=O)c4ccco4)cc3)CCOCC2)cc1` + COC(=O)c1ccc([C@H]2c3[nH]c4ccccc4c3C[C@H](C(=O)OC)N2C(=O)CCl)cc1 [RSL3], for which the relative cell viability in the assay on HCC1937 worked out at 0.441; in the assay on MDA-MB-231, 0.49.

Consider `CC1(N)CCN(c2cnc(-c3cccc(Cl)c3Cl)c(N)n2)CC1` [SHP099 hydrochloride] + COC(=O)c1ccc([C@H]2c3[nH]c4ccccc4c3C[C@H](C(=O)OC)N2C(=O)CCl)cc1 [RSL3], for which the relative cell viability with HCC1937 is 0.397; in the assay on MDA-MB-231 it was 0.628.

On to `CN1CC(O)C2=C/C(=N/NC(N)=O)C(=O)C=C21` (centres undefined) [Carbazochrome] + COC(=O)c1ccc([C@H]2c3[nH]c4ccccc4c3C[C@H](C(=O)OC)N2C(=O)CCl)cc1 [RSL3], for which the relative cell viability in the assay on HCC1937 turned out to be 0.451; in the assay on MDA-MB-231, 0.551.
